Assay [1] addresses Nuclear receptor subfamily 1 group I member 2 (Mus musculus) (UniProt O54915). Kind of assay: ATG_mPXR_XSP2: Attagene TRANS-FACTORIAL Multi-Species (XSP1) HepG2 Assay for mouse Pregnane X Receptor (PXR) (AID 2283831). The method, boiled down: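 Human liver HepG2 cells expressing exogenous receptor-GAL4 chimeras were exposed to test chemicals for 24 h. Induction of reporter mRNA was scored as gain of fluorescence signal over DMSO controls.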

Assay [2] concerns zebrafish Peroxisome Proliferator-activated Receptor gamma (PPARg), gene 557037. The assay is described as follows: ATG_zfPPARg_XSP2: Attagene TRANS-FACTORIAL Multi-Species (XSP2) HepG2 Assay for zebrafish Peroxisome Proliferator-activated Receptor gamma (PPARg) (AID 2283833).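 Further: reporter mRNA from a zebrafish PPARg GAL4 chimera measured by RT-PCR and capillary electrophoresis; actives increase reporter signal over DMSO so AC50 reflects activation.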 In a few lines:
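Cell-based transactivation of a chimeric zebrafish PPARg-GAL4 receptor was assessed in transiently transfected HepG2 cells after 24 h of treatment. Reporter mRNA induction, detected fluorescently after RT-PCR, was analysed in the positive direction against DMSO.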

For assay [3], the system named is turtle Thyroid Hormone Receptor, alpha (TRa), gene 101949057. Kind of assay: ATG_trTRa_XSP2: Attagene TRANS-FACTORIAL Multi-Species (XSP1) HepG2 Assay for turtle Thyroid Hormone Receptor, alpha (TRa) (AID 2283834).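 Further: hits raise reporter mRNA over the DMSO baseline so AC50 marks activators.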 The method, boiled down: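 Gain-of-signal reporter transcription measured in transiently transfected HepG2 at 24 h post-dose. Fluorescent RT-PCR products were resolved by capillary electrophoresis and compared with DMSO vehicle.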

In assay [4] the target is human Thyroid hormone Receptor alpha (TRa), THRA (gene 7067) (UniProt P10827). The assay is described as follows: ATG_hTRa_XSP2: Attagene TRANS-FACTORIAL Multi-Species (XSP2) HepG2 Assay for human Thyroid hormone Receptor alpha (TRa) (AID 2283838). The method, boiled down: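 Gain-of-signal in reporter mRNA, relative to DMSO, after 24 h dosing of transfected HepG2; quantitation by RT-PCR fragment analysis on capillary electrophoresis.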

Assay [5] concerns the target frog Thyroid hormone Receptor alpha (TRa), thra-a (gene 397942) (UniProt P15204). The assay is described as follows: ATG_frTRa_XSP2: Attagene TRANS-FACTORIAL Multi-Species (XSP2) HepG2 Assay for frog Thyroid hormone Receptor alpha (TRa) (AID 2283839).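 On AC50: AC50 reflects induction of frog TRa-driven reporter mRNA above DMSO baseline.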 In a few lines:
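Frog thyroid receptor alpha was tested as an exogenous NR-Gal4 fusion in transiently transfected HepG2 cells. After 24 h chemical treatment, reporter mRNA induction was quantified by RT-PCR and capillary electrophoresis, with gain-of-signal analysed relative to DMSO.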

In assay [6] the target is human Thyroid hormone Receptor beta (TRb), THRB (gene 7068) (UniProt P10828). The assay is described as follows: ATG_hTRb_XSP2: Attagene TRANS-FACTORIAL Multi-Species (XSP2) HepG2 Assay for human Thyroid hormone Receptor beta (TRb) (AID 2283840).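 Further: actives raise reporter mRNA so potency reflects agonist-like gain of signal.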 In a few lines: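 In this cell-based multiplex, HepG2 liver cells carrying transfected GAL4-UAS reporter constructs are exposed to chemical for 24 hours, then reporter transcripts are measured by RT-PCR with capillary electrophoresis, scored as gain of signal against DMSO.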

Assay [7] concerns Sodium/Iodide Symporter (NIS), SLC5A5 (gene 6528). The assay is described as follows: CPHEA_Stoker_NIS_Inhibition_RAIU: CPHEA's Radioactive Iodide Uptake (RAIU) Assay for Sodium/Iodide Symporter (NIS) Inhibition, Stoker and Laws Labs (AID 2283841). The method, boiled down:
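hNIS-HEK293T-EPA cells incubated 2 h at room temperature with compound (0.001–100 uM, 0.5% DMSO) and 329 pM final 125I in HBSS/10 mM HEPES, pH 7.4. Intracellular 125I counted; normalised to DMSO maximal uptake, triplicate, three biological replicates.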

Assay [8] in a line: CPHEA_Stoker_NIS_Cytotoxicity: Cytotoxicity Assessment for CPHEA's Radioactive Iodide Uptake (RAIU) Assay for Sodium/Iodide Symporter (NIS) Inhibition, Stoker and Laws Labs (AID 2283897). In a few lines: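 hNIS-HEK293T-EPA cells, human NIS expressed in HEK293T, treated 2 h with chemicals (0.001–100 uM, 0.5% final DMSO). ATP content read by CellTiter-Glo luminescence; loss of signal analysed relative to DMSO.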

Assay [9] can be described thus: CEETOX_H295R_11DCORT_noMTC: CeeTox H295R High-throughput Steroidogenesis Assay for 11-Deoxycortisol (11DCORT), maximum tolerated concentration (MTC) filtered results only (AID 2283911; active means hit-call score of the fitted dose curve at least 0.9, where 1 is the maximum; inactive means score below 0.9). The conditions noted are these: actives raise or lower the signal. The method, boiled down: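 Readout is 11-deoxycortisol in culture medium by reverse-phase HPLC with MS/MS, after 48 h chemical treatment of forskolin-primed H295R cells. Values are relative to DMSO and unfiltered for cytotoxicity.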

Assay [10] in a line: CEETOX_H295R_OHPREG_noMTC: CeeTox H295R High-throughput Steroidogenesis Assay for OH-Pregnenolone (OHPREG), maximum tolerated concentration (MTC) filtered results only (AID 2283912; active means hit-call score of the fitted dose curve at least 0.9, where 1 is the maximum; inactive means score below 0.9). Particulars: actives raise or lower the signal. The method, boiled down:
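H295R; 10 uM forskolin 48 h pre-stim; test cpd in DMSO (0.1% final) 48 h; media MTBE-extracted, HPLC-MS/MS for OH-pregnenolone; bidirectional fit vs DMSO; no MTC (MTT) filtering.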

A short description of assay [11]: CEETOX_H295R_OHPROG_noMTC: CeeTox H295R High-throughput Steroidogenesis Assay for OH-Progesterone (OHPROG), maximum tolerated concentration (MTC) filtered results only (AID 2283914; active means hit-call score of the fitted dose curve at least 0.9, where 1 is the maximum; inactive means score below 0.9). Particulars: actives raise or lower the signal. The method, boiled down: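 Medium hormone measured by reverse-phase C18 HPLC with positive electrospray MS/MS after MTBE liquid-liquid extraction. Cells had 48 h forskolin (10 uM) prestimulation, then 48 h chemical dosing. Gain or loss of signal fitted relative to DMSO baseline.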

Assay [12] in a line: CEETOX_H295R_CORTISOL_noMTC: CeeTox H295R High-throughput Steroidogenesis Assay for Cortisol, maximum tolerated concentration (MTC) filtered results only (AID 2283916; active means hit-call score of the fitted dose curve at least 0.9, where 1 is the maximum; inactive means score below 0.9). The conditions noted are these: actives raise or lower the signal. In a few lines: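 H295R human adrenal cells prestimulated 48 h with 10 uM forskolin, then exposed 48 h to chemical in 0.1% DMSO; cortisol in medium quantified by HPLC-MS/MS; bidirectional fit vs DMSO baseline, concentrations not MTT-filtered for MTC.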

Assay [13] in a line: CEETOX_H295R_CORTIC_noMTC: CeeTox H295R High-throughput Steroidogenesis Assay for Corticosterone (CORTIC), maximum tolerated concentration (MTC) filtered results only (AID 2283917; active means hit-call score of the fitted dose curve at least 0.9, where 1 is the maximum; inactive means score below 0.9). The conditions noted are these: actives raise or lower the signal. The method, boiled down: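 Corticosterone secreted into the medium was measured by reverse-phase C18 HPLC with tandem MS after MTBE extraction. Cells (H295R) had 48 h forskolin (10 uM) stimulation before 48 h chemical exposure; gain or loss of signal was fitted relative to DMSO.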

The nature of assay [14]: CEETOX_H295R_DOC_noMTC: CeeTox H295R High-throughput Steroidogenesis Assay for DOC, maximum tolerated concentration (MTC) filtered results only (AID 2283918; active means hit-call score of the fitted dose curve at least 0.9, where 1 is the maximum; inactive means score below 0.9). The conditions noted are these: actives raise or lower the signal. The method, boiled down:
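H295R cells prestimulated 48 h with 10 uM forskolin, then exposed 48 h to chemical in 0.1% DMSO. 11-Deoxycorticosterone in medium measured by MTBE extraction and HPLC-MS/MS; bidirectional fit vs DMSO, no MTC filter.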

Assay [15] in a line: CEETOX_H295R_PROG_noMTC: CeeTox H295R High-throughput Steroidogenesis Assay for Progesterone (PROG), maximum tolerated concentration (MTC) filtered results only (AID 2283920; active means hit-call score of the fitted dose curve at least 0.9, where 1 is the maximum; inactive means score below 0.9). The conditions noted are these: actives raise or lower the signal. The method, boiled down: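 Readout: medium progesterone by MTBE extraction, reverse-phase C18 HPLC, ESI-positive MS/MS. Human H295R cells, 10 uM forskolin pretreatment 48 h, chemical 48 h in 0.1% DMSO. Gain or loss fitted against DMSO baseline.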

For assay [16], the target named is zebrafish Thyroid Hormone Receptor alpha (TRa), thraa (gene 30670) (UniProt Q98867). The assay is described as follows: ATG_zfTRa_XSP2: Attagene TRANS-FACTORIAL Multi-Species (XSP1) HepG2 Assay for zebrafish Thyroid Hormone Receptor alpha (TRa) (AID 2283832).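 Further: actives raise zebrafish TRa-Gal4 reporter transcript above DMSO baseline.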 The method, boiled down:
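Multiplexed TRANS reporter format in HepG2; the medium also contained 3 nM 6-alpha-fluorotestosterone and 1.5 nM norgestrel. Reporter mRNA after 24 h read by RT-PCR and capillary electrophoresis, scored as induction over DMSO.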

A short description of assay [17]: ATG_M_61_XSP2: Attagene TRANS-FACTORIAL Multi-Species (XSP2) HepG2 Assay for M61 Transcription Factor (Internal Marker) (AID 2283835; active means hit-call score of the fitted dose curve at least 0.9, where 1 is the maximum; inactive means score below 0.9;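 further: reporter mRNA of an internal background marker read by RT-PCR and capillary electrophoresis; active means a rise in signal above the DMSO baseline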). The method, boiled down: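 Transient MRTU transfection of human HepG2; 24 h chemical dosing with 3 nM 6-alpha-fluorotestosterone + 1.5 nM norgestrel added for AR stimulation. RNA isolated, RT, PCR, FAM-labelled, HpaI cut, CE read. Positive direction vs DMSO.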

Assay [18] addresses zebrafish Thyroid Hormone Receptor beta (TRb), thrb (gene 30607) (UniProt Q9PVE4). Kind of assay: ATG_zfTRb_XSP2: Attagene TRANS-FACTORIAL Multi-Species (XSP1) HepG2 Assay for zebrafish Thyroid Hormone Receptor beta (TRb) (AID 2283836). In a few lines:
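Multiplexed trans-activation in HepG2 cells, 24 h treatment, with reporter mRNA read by RT-PCR and capillary electrophoresis. Gain-of-signal against DMSO.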

Assay [19] can be described thus: ATG_XTT_Cytotoxicity_XSP2: Cytotoxicity Assessment in the Attagene TRANS-FACTORIAL Multi-Species (XSP2) HepG2 Assay (AID 2283837). In a few lines: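 XTT-based cell number read-out in human HepG2 liver cells carrying transfected reporter units, measured 24 h after chemical dosing. Activity is signal loss versus DMSO baseline.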

The values that follow come from PubChem BioAssay (EPA / NIEHS).

Results filed as inconclusive are left out. Some structures have more than one record in an assay (separate samples or runs), and their calls can disagree. Calls of active or inactive are those of the source. How the source made its calls, unless noted: active means hit-call score of the fitted dose curve at least 0.9, where 1 is the maximum; inconclusive means response in the unintended direction; inactive means score below 0.9.

Chain of zebrafish Thyroid Hormone Receptor alpha (TRa), thraa (gene 30670) (Q98867 whole entry, looked up, the tested form may be a part): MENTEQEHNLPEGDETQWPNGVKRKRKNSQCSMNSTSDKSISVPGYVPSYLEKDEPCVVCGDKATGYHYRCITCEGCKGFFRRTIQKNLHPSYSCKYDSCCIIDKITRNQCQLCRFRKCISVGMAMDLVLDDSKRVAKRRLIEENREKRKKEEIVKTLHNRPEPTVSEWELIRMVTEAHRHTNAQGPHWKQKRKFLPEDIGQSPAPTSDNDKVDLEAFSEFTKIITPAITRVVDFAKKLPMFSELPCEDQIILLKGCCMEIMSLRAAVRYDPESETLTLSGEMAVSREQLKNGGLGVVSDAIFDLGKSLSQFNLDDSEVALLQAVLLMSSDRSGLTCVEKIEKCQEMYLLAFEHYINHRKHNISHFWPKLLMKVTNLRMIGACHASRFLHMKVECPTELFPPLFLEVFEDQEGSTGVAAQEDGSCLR
Chain of Nuclear receptor subfamily 1 group I member 2 (Mus musculus) (O54915 whole entry, looked up, the tested form may be a part): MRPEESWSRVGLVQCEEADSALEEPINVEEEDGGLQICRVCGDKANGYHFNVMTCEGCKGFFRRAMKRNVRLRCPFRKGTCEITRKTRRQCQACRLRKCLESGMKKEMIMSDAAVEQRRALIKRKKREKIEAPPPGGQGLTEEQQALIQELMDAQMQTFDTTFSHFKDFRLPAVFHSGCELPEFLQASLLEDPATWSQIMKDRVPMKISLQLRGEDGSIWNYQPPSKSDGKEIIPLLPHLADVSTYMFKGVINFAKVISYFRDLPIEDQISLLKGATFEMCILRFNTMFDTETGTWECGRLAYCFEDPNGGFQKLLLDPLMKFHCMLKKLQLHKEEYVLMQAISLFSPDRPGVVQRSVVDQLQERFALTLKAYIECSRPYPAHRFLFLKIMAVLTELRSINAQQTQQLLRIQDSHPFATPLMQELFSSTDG
Chain of human Thyroid hormone Receptor beta (TRb), THRB (gene 7068) (P10828 whole entry, looked up, the tested form may be a part): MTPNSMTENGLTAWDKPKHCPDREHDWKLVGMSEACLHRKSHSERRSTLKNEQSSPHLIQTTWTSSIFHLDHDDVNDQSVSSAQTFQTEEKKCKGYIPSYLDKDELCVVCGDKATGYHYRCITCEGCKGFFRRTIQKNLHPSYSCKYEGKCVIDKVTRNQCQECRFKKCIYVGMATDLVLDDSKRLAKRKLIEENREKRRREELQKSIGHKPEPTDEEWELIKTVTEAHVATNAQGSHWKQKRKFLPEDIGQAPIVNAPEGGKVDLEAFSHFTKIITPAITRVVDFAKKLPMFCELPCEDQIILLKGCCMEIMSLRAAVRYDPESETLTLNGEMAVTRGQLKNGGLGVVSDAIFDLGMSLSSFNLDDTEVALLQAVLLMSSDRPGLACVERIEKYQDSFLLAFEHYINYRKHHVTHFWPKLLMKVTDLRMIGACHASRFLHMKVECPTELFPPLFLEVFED
Chain of zebrafish Thyroid Hormone Receptor beta (TRb), thrb (gene 30607) (Q9PVE4 whole entry, looked up): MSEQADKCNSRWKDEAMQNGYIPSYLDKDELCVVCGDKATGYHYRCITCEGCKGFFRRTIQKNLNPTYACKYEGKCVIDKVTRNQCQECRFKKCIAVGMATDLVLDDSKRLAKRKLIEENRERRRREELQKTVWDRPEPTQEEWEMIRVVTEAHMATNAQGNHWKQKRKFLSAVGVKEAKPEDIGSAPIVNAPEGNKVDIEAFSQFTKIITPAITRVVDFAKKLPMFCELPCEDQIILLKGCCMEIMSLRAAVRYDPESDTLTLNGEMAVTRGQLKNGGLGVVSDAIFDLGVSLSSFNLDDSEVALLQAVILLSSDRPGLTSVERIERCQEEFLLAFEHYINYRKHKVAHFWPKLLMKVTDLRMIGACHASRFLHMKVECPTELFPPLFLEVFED
Chain of human Thyroid hormone Receptor alpha (TRa), THRA (gene 7067) (P10827 whole entry, looked up, the tested form may be a part): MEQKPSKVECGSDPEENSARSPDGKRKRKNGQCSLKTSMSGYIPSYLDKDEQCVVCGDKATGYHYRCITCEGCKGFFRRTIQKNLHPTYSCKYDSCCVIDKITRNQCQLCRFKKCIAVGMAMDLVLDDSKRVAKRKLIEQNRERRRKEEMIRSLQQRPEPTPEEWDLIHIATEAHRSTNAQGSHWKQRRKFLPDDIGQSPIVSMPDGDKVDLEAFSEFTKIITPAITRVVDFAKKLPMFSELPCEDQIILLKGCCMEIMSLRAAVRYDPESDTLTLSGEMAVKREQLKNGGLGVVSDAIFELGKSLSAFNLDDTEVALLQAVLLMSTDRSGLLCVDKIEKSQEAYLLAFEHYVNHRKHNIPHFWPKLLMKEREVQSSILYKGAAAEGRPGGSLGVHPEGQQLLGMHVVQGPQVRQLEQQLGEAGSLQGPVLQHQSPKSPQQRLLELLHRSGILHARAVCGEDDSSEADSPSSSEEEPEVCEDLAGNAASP
Chain of frog Thyroid hormone Receptor alpha (TRa), thra-a (gene 397942) (P15204 whole entry, looked up, the tested form may be a part): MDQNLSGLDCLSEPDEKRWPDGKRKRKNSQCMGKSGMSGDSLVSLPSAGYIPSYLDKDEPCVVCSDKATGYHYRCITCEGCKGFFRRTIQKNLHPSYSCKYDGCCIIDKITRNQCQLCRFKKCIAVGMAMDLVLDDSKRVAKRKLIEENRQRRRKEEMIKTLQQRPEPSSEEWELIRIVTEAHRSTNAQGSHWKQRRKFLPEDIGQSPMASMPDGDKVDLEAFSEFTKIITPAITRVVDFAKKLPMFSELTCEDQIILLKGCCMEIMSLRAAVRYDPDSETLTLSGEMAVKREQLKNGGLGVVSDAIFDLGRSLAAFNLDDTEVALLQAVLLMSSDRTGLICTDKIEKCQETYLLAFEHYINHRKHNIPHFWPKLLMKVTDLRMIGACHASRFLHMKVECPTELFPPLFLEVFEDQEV

Broadly, the AC50 is the midpoint of the concentration-response curve, whichever way the signal moves. On to `COCCl`, for which the AC50 in [1] is 7.08 µM (active). The molecule was classed as inactive in assay [1], in [2], in assay [3], in [4], in assay [5] and in [6].

On to `CC(C)=CC1C(C(=O)OCc2cccc(Oc3ccccc3)c2)C1(C)C` (centres undefined), for which the result in assay [7] and in assay [8] was inactive.

Consider `OC[P+](CO)(CO)CO`, for which the AC50 in assay [9] was 6.54 µM (active); in [10] it was 6.42 µM (active); in assay [11] it was 3.48 µM (active); in assay [12], 4.63 µM (active); in assay [13], 3.54 µM (active); in assay [14], 12.3 µM (active). In addition, the concentration at half-maximal activity (AC50) in [15] is 2.5 µM (active).

For `[Cl][Sn]([c]1ccccc1)([c]1ccccc1)[c]1ccccc1`, the AC50 in [16] is 0.925 µM (active); in assay [6], 0.558 µM (active). The molecule was called inactive in [2], in assay [3], in assay [17], in assay [18] and in [5].

For `O=[N+]([O-])c1ccccc1O`, the result in assay [7] and in [8] was inactive.

Regarding `CCCSP(=S)(OCC)Oc1ccc(SC)cc1` (centres undefined), the result in [7] and in assay [8] was inactive.

`O=c1oc2ccccc2c(O)c1C(CC(O)c1ccc(-c2ccc(Br)cc2)cc1)c1ccccc1` (centres undefined): the AC50 in assay [1] was 31.6 µM (active); in [2], 6.09 µM (active). In addition, the call in assay [3], in assay [18] and in assay [6] was inactive.

With `Oc1cc(Cl)c(Cl)cc1Cl`, the molecule was called inactive in assay [1], in assay [16], in assay [2], in [3], in [18] and in [19]. For the same molecule, the outcome in [4], in assay [5], in assay [6], in [7] and in assay [8] was inactive. The AC50 in assay [3] was 21.7 µM (active); in [4] it was 26.3 µM (active); in assay [5], 100 µM (active).

As to `CC(C)N(C(=O)CCl)c1ccccc1`, the outcome in assay [7] and in assay [8] was inactive.

`CCOc1ccc(N)cc1`: the result in assay [7] and in assay [8] was inactive.

With `O=C1c2ccccc2C(=O)C1C(=O)C(c1ccccc1)c1ccc(Cl)cc1` (centres undefined), the result in [7] and in assay [8] was inactive.

Turning to `CCOCn1c(-c2ccc(Cl)cc2)c(C#N)c(Br)c1C(F)(F)F`, the AC50 in assay [7] was 0.616 µM (active). In addition, in assay [8], the result was inactive.
